An excerpt weighted towards active compounds, which were near 4.2% of everything screened.
GDH-TPI inh: inhibits GDH-TPI coupling enzymes, artifact for Mtb FBA screen | GDH-TPI coupled enzyme counterscreen, NADH absorbance | inhibition, % at 4.8 µM | 1.2% of 360,000 active;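 note: 0% = DMSO wells and 100% = wells lacking the enzyme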
CCHFV vOTU inh: blocks the CCHF virus ovarian tumor domain protease. CCHFV vOTU protease, Pep-AMC fluorescence. inhibition, % at 11.5 µM. 0.55% of 370,000 active. AID 651958; note: 0% = vehicle wells with enzyme and 100% = no enzyme wells
RecA intein inh: blocks M. tuberculosis RecA intein splicing | cell-free RecA intein splicing, fluorescence | 0.75% of 290,000 active | P9WHJ3 | inhibition, % (no concentration beside the values); in the data active = inhibition above about 30%;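 note: 0% = vehicle wells and 100% = reference inhibitor control wells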
FBA Mtb inh: inhibits M. tuberculosis FBA enzyme | P9WQA3 | purified M. tuberculosis FBA, fluorescence read-out | inhibition, % at 1 µM | 2.3% of 360,000 active | AID 588726; in the data active = inhibition above about 27%;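 note: 0% = vehicle and 100% = reference inhibitor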
Target sequence (P9WQA3 whole entry, looked up): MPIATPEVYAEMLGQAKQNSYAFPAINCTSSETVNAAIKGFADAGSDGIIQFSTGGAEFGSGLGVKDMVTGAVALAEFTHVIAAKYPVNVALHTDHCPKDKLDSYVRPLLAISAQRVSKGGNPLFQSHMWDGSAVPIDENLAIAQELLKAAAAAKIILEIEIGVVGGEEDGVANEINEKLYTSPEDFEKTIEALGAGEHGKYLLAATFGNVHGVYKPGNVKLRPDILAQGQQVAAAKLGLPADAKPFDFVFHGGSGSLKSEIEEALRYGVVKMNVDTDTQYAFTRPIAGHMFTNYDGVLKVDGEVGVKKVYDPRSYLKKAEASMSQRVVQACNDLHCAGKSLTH
Mtb bLac sens: beta-lactam sensitization of Mtb H37Rv. AID 434955. inhibition, % at 25 µM. 0.27% of 330,000 active. M. tuberculosis H37Rv growth with meropenem, percent inhibition; call rule not given here;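 note: growth measured after seven days incubation then overnight dye step; 0% = bacteria only wells and 100% = bacteria with antibiotic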
The depositor's hits bear a star; i = inactive; · = not tested or not shown; + = active, no number. Cut-off read from the data, not from the text of the source, unless noted: active = inhibition above about 30%; inactive = the rest.

SMILES | GDH-TPI inh | CCHFV vOTU inh | RecA intein inh | FBA Mtb inh | Mtb bLac sens
Nc1nc(-c2ccc(Oc3ccccc3)cc2)cs1 | 1 | 13 | 1 | -1 | -6
COC(=O)Nc1nnc(-c2ccccc2Cl)s1 | 2 | -3 | 2 | 48* | -17
Cc1cccc2c1-c1sc(C(=O)NCCCN3CCCC(C)C3)cc1CO2 (configuration not stated) | 22 | -378 | -60 | + | 4
Cc1ccccc1CN1CCN(C(=O)[C@H]2O[C@@H](n3cnc(C(N)=O)n3)[C@H](O)[C@@H]2O)CC1 | · | -4 | · | · | ·
O=C(Nc1ccccc1Cl)c1c(F)c(F)c(F)c(F)c1F | 4 | -10 | 3 | -4 | 99
COc1cc(/C=N/NC(=O)c2cc(-c3ccccc3OC(C)C)nc3ccccc23)ccc1O | 40* | 6 | 8 | -3 | -1
Cc1cccc(-[n+]2c(C)cc(C)c3c(=O)[nH]c(=O)[nH]c32)c1 | 33* | -277 | 3 | + | -7
CCOC(=O)c1cn2nc(Oc3cccc(C(F)(F)F)c3)ccc2n1 | 5 | -23 | 3 | 66* | -3
O=C(Nc1cccc(Cl)c1)OC1CCC12CCC(c1ccccc1)CC2 (configuration not stated) | · | 10 | · | · | ·
Nc1c(S(=O)(=O)c2cccs2)c2nc3ccccc3nc2n1CCc1ccccc1 | · | -109 | -24 | · | 74
CCCCCN(C(=O)CSc1n[nH]c(-c2ccc(C)cc2)n1)c1c(N)n(CCCC)c(=O)[nH]c1=O | -6 | 19 | 6 | -3 | -3
CC(=O)N1C[C@H]2CON(C)[C@H]2C[C@H]1c1ccccc1-c1ccccc1 | · | 1 | · | · | ·
CCN1CCN(c2nc(N)c([N+](=O)[O-])c(Nc3cccc(C)c3)n2)CC1 | 35* | 2 | -3 | 1 | -2
O=C(N/N=C/c1ccc(Br)s1)c1ccccc1[N+](=O)[O-] | 38* | -8 | 3 | -3 | -2
CC(=O)NC1C(=O)N(CCN2CCOCC2)c2ccc(F)cc21 (configuration not stated) | 1 | -9 | 41* | -4 | 4
CC(C)(C)NC(=O)CSc1ncnc2c1nnn2Cc1ccccc1Cl | -4 | 2 | 61* | -3 | 61
CC1Cc2cc(/C(O)=C3/C(=O)C(=O)N(CCCn4ccnc4)C3c3ccc([N+](=O)[O-])cc3)ccc2O1 (configuration not stated) | 13 | 12 | · | 2 | ·
Cc1cc(O)c2c(c1)C(=O)C13C(=C2O)C(=O)[C@H]2[C@@H](O)[C@@H]1[C@H]1[C@H](O)[C@@H]3C(=O)C3=C(O)c4c(O)cc(C)cc4C(=O)C312 (some centres not stated) | 38* | · | · | -18 | 44
CC(=O)Nc1ccc(S(=O)(=O)C(C#N)c2nc3ccccc3nc2NCCO)cc1 (configuration not stated) | 23 | -242 | · | + | -13
CC(=O)N1[C@H](CO)[C@@H](c2ccccc2)[C@@H]1CN(C(=O)c1ccc(F)cc1)C(C)C | · | -4 | · | · | ·
O=S1(=O)CC/C(=N/Nc2ccc(C(F)(F)F)cn2)c2cc(F)ccc21 | 14 | -3 | 10 | 0 | 10
O=C(C1=C(c2ccccc2)C(=O)c2ccccc2C1=O)c1ccccc1 | 2 | 29 | 36* | -1 | ·
CCOC(=O)CC[C@@H]1CC[C@]2(CCCN(C(=O)c3ccno3)C2)O1 | · | 10 | · | · | ·
COc1ccc(-c2cc3ccccc3cn2)cc1 | 14 | 13 | · | 10 | 29
COc1cc(NC(=O)C2CCCN(S(=O)(=O)c3cc(OC)ccc3OC)C2)cc(OC)c1 (configuration not stated) | · | 3 | · | · | ·
SMILES | GDH-TPI inh | CCHFV vOTU inh | RecA intein inh | FBA Mtb inh | Mtb bLac sens
CCCCCc1cc(O)c2c(C)cc(=O)oc2c1 | 22 | 12 | 0 | 3 | -1
NS(=O)(=O)c1ccc(N2N=C(c3ccccc3)CC2c2cccc(Br)c2)cc1 (configuration not stated) | 27 | -88 | · | + | ·
Cc1occc1C(=O)N/N=C/c1ccc(N(C)C)cc1 | 81* | -2 | -4 | 12 | -9
Cc1ccc(-n2c(Cc3cccs3)nnc2SCC(=O)Nc2ccc(OCc3ccccc3)cc2)cc1 | · | 7 | · | · | ·
COc1ccc(/C=C/C(=O)Nc2nc(C)c(C(=O)N(C)C)s2)cc1 | 42* | 1 | 3 | -3 | -3
COc1cc(CNc2ncnc3c2ncn3[C@H]2CN(Cc3cccc(C(F)(F)F)c3)C[C@@H](COC(C)=O)O2)cc(OC)c1OC | 7 | 5 | · | 2 | ·
O=C1CCC/C(=N/NC(=O)c2sc3ccccc3c2Cl)C1 | 55* | -1 | -20 | 1 | 22
COc1cc(OC)c(OC)cc1/C=N/NC(=O)c1cc(-c2cccn2C)n[nH]1 | 38* | 8 | 1 | 4 | 8
COc1ccc2sc(-c3ccc(S(C)(=O)=O)cc3)c(C(=O)NCCCN3CCCC3=O)c2c1 | 32* | -1 | · | 5 | 5
CC1CCCCN1CCNC(=O)c1ccc2c(c1)N(Cc1ccccc1F)C(=O)c1ccccc1S2=O (configuration not stated) | -3 | 12 | 2 | -6 | 5
Cc1[nH]n(-c2ccccc2)c(=O)c1C(=O)c1ccc([N+](=O)[O-])cc1 | 1 | 7 | 4 | -1 | 3
COc1ccc2[nH]c(C(=O)N/N=C/c3ccc(OC)c(O)c3)cc2c1 | 49* | 15 | 0 | 0 | -2
